In the supplement of paper PMC7156485:
± gives the standard deviation of the averaged measurements.

How the values were obtained:
Details in all cases: concentration: 10 µM; 24 h
HCC1569 [1] = test: cell number relative to DMSO (% of DMSO); higher = more cells (less growth inhibition / toxicity)
How it was run: (§1)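 Cell number or H1.0 nuclear intensity appears as percent of the plate control, based on the median of replicates. Measurements came from HCC1569 and TDF cells exposed in triplicate to compounds at 10 µM for 24 h at 37 °C, then imaged in six fields per well at ×10. Positional effects were smoothed out of HCC1569 values.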

TDF [2] = test: as above
How it was run: as §1

TDF [3] = test: H1.0 immunofluorescence intensity relative to DMSO (% of DMSO); higher = stronger H1.0 induction, active = 120 or more
How it was run: as §1

HCC1569 [4] = test: H1.0 immunofluorescence intensity relative to DMSO (% of DMSO); higher = stronger H1.0 induction, active = 140 or more
How it was run: as §1
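Throughout, for H1.0 immunofluorescence intensity relative to DMSO: TDF is a line of transformed human dermal fibroblasts of mesenchymal origin.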
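Throughout, for cell number relative to DMSO: TDF denotes transformed human dermal fibroblasts of mesenchymal origin.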

CC(C)C(CO)Nc1nc(Nc2ccc(C(=O)O)c(Cl)c2)c2ncn(C(C)C)c2n1 (centres undefined)
cell number (HCC1569 [1]): 100 | cell number (TDF [2]): 112 | H1.0 immunofluorescence intensity (TDF [3]): 96.7 (inactive) | H1.0 immunofluorescence intensity (HCC1569 [4]): 115 (inactive)

O=C(O)CCCCC=CCC(O)C=CC=CC=CC(O)CCCC(=O)O (centres undefined) [20-Carboxy-leukotriene B4]
cell number (HCC1569 [1]): 102 | cell number (TDF [2]): 103 | H1.0 immunofluorescence intensity (TDF [3]): 91.1 (inactive) | H1.0 immunofluorescence intensity (HCC1569 [4]): 102 (inactive)

Cc1ccc(C(=O)COC(=O)c2cccc(NC(=O)c3ccc([N+](=O)[O-])cc3[N+](=O)[O-])c2)cc1
cell number (HCC1569 [1]): 76.5 | cell number (TDF [2]): 67.7 | H1.0 immunofluorescence intensity (TDF [3]): 110 (inactive) | H1.0 immunofluorescence intensity (HCC1569 [4]): 152 (active)

CC1OC(n2cc(F)c(=O)[nH]c2=O)C(O)C1O (centres undefined) [Doxifluridine]
cell number (HCC1569 [1]): 88.3 | cell number (TDF [2]): 107 | H1.0 immunofluorescence intensity (TDF [3]): 98.3 (inactive) | H1.0 immunofluorescence intensity (HCC1569 [4]): 101 (inactive)

CCCCCC=CCC=CC=CC=CC(SCC(NC(=O)CCC(N)C(=O)O)C(=O)NCC(=O)O)C(O)CCCC(=O)O (centres undefined) [Leukotriene C4]
cell number (HCC1569 [1]): 99.8 | cell number (TDF [2]): 92.2 | H1.0 immunofluorescence intensity (TDF [3]): 90.1 (inactive) | H1.0 immunofluorescence intensity (HCC1569 [4]): 105 (inactive)

O=C(CCCN1CCN(c2ccccn2)CC1)c1ccc(F)cc1 [Azaperone]
cell number (HCC1569 [1]): 98.6 | cell number (TDF [2]): 112 | H1.0 immunofluorescence intensity (TDF [3]): 96.7 (inactive) | H1.0 immunofluorescence intensity (HCC1569 [4]): 103 (inactive)

NCC1OC(OC2C(N)CC(N)C(OC3OC(CO)C(O)C(N)C3O)C2O)C(O)C(O)C1O.O=S(=O)(O)O (centres undefined) [Kanamycin sulfate]
cell number (HCC1569 [1]): 99.5 | cell number (TDF [2]): 106 | H1.0 immunofluorescence intensity (TDF [3]): 99.3 (inactive) | H1.0 immunofluorescence intensity (HCC1569 [4]): 90.1 (inactive)

COc1ccc(-c2cc(=O)c3c(OC)c(OC)c(OC)cc3o2)cc1OC [Sinensetine]
cell number (HCC1569 [1]): 101 | cell number (TDF [2]): 99.8 | H1.0 immunofluorescence intensity (TDF [3]): 93.9 (inactive) | H1.0 immunofluorescence intensity (HCC1569 [4]): 93.6 (inactive)

CN(C)CCC(c1ccc(Br)cc1)c1ccccn1.O=C(O)C=CC(=O)O (racemic)
cell number (HCC1569 [1]): 101 | cell number (TDF [2]): 98.7 | H1.0 immunofluorescence intensity (TDF [3]): 97.9 (inactive) | H1.0 immunofluorescence intensity (HCC1569 [4]): 94.6 (inactive)

COC(=O)C1=C(C)NC(C)=C(C(=O)OCCN(C)Cc2ccccc2)C1c1cccc([N+](=O)[O-])c1.Cl (centres undefined) [Nicardipine hydrochloride]
cell number (HCC1569 [1]): 96.7 | cell number (TDF [2]): 103 | H1.0 immunofluorescence intensity (TDF [3]): 99.2 (inactive) | H1.0 immunofluorescence intensity (HCC1569 [4]): 100 (inactive)

CC(C)N(CCC(=O)c1ccc2ccccc2c1)Cc1ccccc1.Cl [JAK3 Inhibitor IV]
cell number (HCC1569 [1]): 101 | cell number (TDF [2]): 97 | H1.0 immunofluorescence intensity (TDF [3]): 96.1 (inactive) | H1.0 immunofluorescence intensity (HCC1569 [4]): 110 (inactive)

O=C(O)c1ccc(SC2=NS(=O)(=O)c3ccccc32)cc1 [4-((1,1-dioxidobenzo[d]isothiazol-3-yl)thio)benzoic acid]
cell number (HCC1569 [1]): 100 | cell number (TDF [2]): 107 | H1.0 immunofluorescence intensity (TDF [3]): 93.5 (inactive) | H1.0 immunofluorescence intensity (HCC1569 [4]): 98.7 (inactive)

CC(C)(C)n1nc(Cc2cccc3ccccc23)c2c(N)ncnc21 [PP1 Analog II, 1NM-PP1]
cell number (HCC1569 [1]): 82.1 | cell number (TDF [2]): 103 | H1.0 immunofluorescence intensity (TDF [3]): 93.1 (inactive) | H1.0 immunofluorescence intensity (HCC1569 [4]): 152 (active)

OCC1OC(Oc2ccc(O)cc2)C(O)C(O)C1O (centres undefined) [Arbutin]
cell number (HCC1569 [1]): 99.6 | cell number (TDF [2]): 101 | H1.0 immunofluorescence intensity (TDF [3]): 102 (inactive) | H1.0 immunofluorescence intensity (HCC1569 [4]): 92.1 (inactive)

CC(=O)OCC(=O)C1(O)CCC2C3CCC4=CC(=O)CCC4(C)C3C(=O)CC21C (centres undefined) [Cortisone 21-acetate]
cell number (HCC1569 [1]): 101 | cell number (TDF [2]): 120 | H1.0 immunofluorescence intensity (TDF [3]): 97.5 (inactive) | H1.0 immunofluorescence intensity (HCC1569 [4]): 89.1 (inactive)

CCN(CC)CCOC(=O)c1cc(Cl)c(N)cc1OC.Cl [SDZ-205,557 hydrochloride]
cell number (HCC1569 [1]): 105 | cell number (TDF [2]): 98.8 | H1.0 immunofluorescence intensity (TDF [3]): 85.4 (inactive) | H1.0 immunofluorescence intensity (HCC1569 [4]): 86.8 (inactive)

CNCCC(Oc1ccccc1OC)c1ccccc1.Cl (centres undefined) [Nisoxetine.HCl]
cell number (HCC1569 [1]): 105 | cell number (TDF [2]): 101 | H1.0 immunofluorescence intensity (TDF [3]): 92.1 (inactive) | H1.0 immunofluorescence intensity (HCC1569 [4]): 109 (inactive)

NC(N)=NC(N)=Nc1ccccc1 [1-Phenylbiguanide]
cell number (HCC1569 [1]): 105 | cell number (TDF [2]): 114 | H1.0 immunofluorescence intensity (TDF [3]): 89.2 (inactive) | H1.0 immunofluorescence intensity (HCC1569 [4]): 84.1 (inactive)

CCOC(=O)C(CCc1ccccc1)NC(C)C(=O)N1Cc2ccccc2CC1C(=O)O (centres undefined) [Quinapril]
cell number (HCC1569 [1]): 102 | cell number (TDF [2]): 101 | H1.0 immunofluorescence intensity (TDF [3]): 101 (inactive) | H1.0 immunofluorescence intensity (HCC1569 [4]): 101 (inactive)

CC(C)Cc1ccc(C(C)C(=O)O)cc1 (stereo not drawn) [S(+)-Ibuprofen]
cell number (HCC1569 [1]): 103 | cell number (TDF [2]): 108 | H1.0 immunofluorescence intensity (TDF [3]): 96 (inactive) | H1.0 immunofluorescence intensity (HCC1569 [4]): 90.5 (inactive)

CCCn1c(=O)[nH]c(=O)c2[nH]cnc21 [3-n-Propylxanthine]
cell number (HCC1569 [1]): 104 | cell number (TDF [2]): 105 | H1.0 immunofluorescence intensity (TDF [3]): 92.3 (inactive) | H1.0 immunofluorescence intensity (HCC1569 [4]): 101 (inactive)

CN[C@H](CC(=O)O)C(=O)O [N-Methyl-D-aspartic acid]
cell number (HCC1569 [1]): 104 | cell number (TDF [2]): 109 | H1.0 immunofluorescence intensity (TDF [3]): 85.2 (inactive) | H1.0 immunofluorescence intensity (HCC1569 [4]): 98.8 (inactive)

CN1CCN(C2=c3ccccc3=Nc3ccc(Cl)cc3N2)CC1 [Clozapine]
cell number (HCC1569 [1]): 99.6 ± 4.2 | cell number (TDF [2]): 105 ± 0.29 | H1.0 immunofluorescence intensity (TDF [3]): 95.4 (inactive) | H1.0 immunofluorescence intensity (HCC1569 [4]): 106 (inactive)

CN(C)CCC=C1c2ccccc2COc2ccccc21.Cl [Doxepin hydrochloride]
cell number (HCC1569 [1]): 100 | cell number (TDF [2]): 95.2 | H1.0 immunofluorescence intensity (TDF [3]): 93.1 (inactive) | H1.0 immunofluorescence intensity (HCC1569 [4]): 97.5 (inactive)

O=C1c2ccccc2-[n+]2ccc3c([nH]c4ccccc43)c21.[Cl-] [Fascaplysin, Synthetic]
cell number (HCC1569 [1]): 49.8 | cell number (TDF [2]): 6.76 | H1.0 immunofluorescence intensity (TDF [3]): 182 (active) | H1.0 immunofluorescence intensity (HCC1569 [4]): 60.9 (inactive)

CCCCCCCCC=CCCCCCCCC(=O)OCC(CO)OC(=O)CCCCCCCC=CCCCCCCCC (centres undefined) [1,2-Dioleoyl-glycerol (18:1)]
cell number (HCC1569 [1]): 100 | cell number (TDF [2]): 104 | H1.0 immunofluorescence intensity (TDF [3]): 95.2 (inactive) | H1.0 immunofluorescence intensity (HCC1569 [4]): 101 (inactive)
